Unmarked numbers belong to inactive results. Records with an inconclusive call do not appear. The source made the active and inactive calls. Unless noted, the call rests on the fitted dose curve; in most records, active means well fitted curve in the direction sought with a large enough effect in the repeat runs; inconclusive means weak or mixed curves; inactive means no such curve, though single readings can be large; an effect the other way counts as inactive or inconclusive.

Test [1] can be described thus: qHTS assay for small molecule agonists of the p53 signaling pathway (AID 651631; calls by dose curve; further: nearly all actives have a fitted effect of over 15% in size; further: potency means the concentration at half of the fitted maximal effect). In a few lines:
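Beta-lactamase reporter activity under p53 response elements was quantified in HCT-116 cells by FRET fluorescence, following 16 h incubation with test compounds at 37 °C and 2 h substrate development at room temperature.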
(In general: In qHTS, concentration-response curves come from the screen itself.)

A short description of test [2]: qHTS assay for small molecules that induce genotoxicity in human embryonic kidney cells expressing luciferase-tagged ATAD5 (AID 651632). Further: nearly all actives have a fitted effect of over 15% in size. Further: potency means the concentration at half of the fitted maximal effect. An outline of the steps:
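DMSO vehicle served as the control. HEK293T reporter cells, 16 hr at 37C, then 30 min Amplite at room temperature; ATAD5 induction is measured as luciferase activity.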

Test [3] can be described thus: qHTS assay for small molecule agonists of the p53 signaling pathway - cell viability (AID 651633; calls by dose curve;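 further: p53RE-bla HCT reporter cells with a stable beta-lactamase p53 reporter; series mostly up to about 83 µM; nearly all actives have a fitted effect of over 30% in size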). In a few lines: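 p53RE-bla cells were treated with compound for 16 hours at 37 C. Cytotoxicity was then measured as CellTiter-Glo luminescence after 30 min at room temperature.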
Test [4] can be described thus: qHTS assay for small molecules that induce genotoxicity in human embryonic kidney cells expressing luciferase-tagged ATAD5 - cell viability (AID 651634; calls by dose curve; further: nearly all actives have a fitted effect of over 25% in size). An outline of the steps:
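Here HEK293T cells with the ATAD5 luciferase reporter are incubated with test compounds for 15.5 hr, and cytotoxicity is then gauged by measuring protease activity in live cells using fluorescence.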

Test [5] is described as follows: qHTS assay for small molecule disruptors of the mitochondrial membrane potential - cell viability (AID 720634; calls by dose curve;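 further: human HepG2 liver cancer cells; series mostly up to about 83 µM; nearly all actives have a fitted effect of over 20% in size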). An outline of the steps: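 Viability of HepG2 cells is scored from ATP content by luminescence; cells are exposed to compound for 1 hr at 37 C and 5% CO2, then dosed with m-MPI dye before the CellTiter-Glo reagent.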
Test [6] is described as follows: qHTS assay to test for compound auto fluorescence at 590 nm (red) in HepG2 cells (AID 720674). In a few lines: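 Seeding: 2,000 HepG2 cells/well, MEM/10% FBS, overnight 37 C. Dosing: compound vs DMSO. Incubation: 1 hr, 37 C, 5% CO2. Read: fluorescence 540 ex/590 em, Rose Bengal sodium as red reference.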
The nature of test [7]: qHTS assay to test for compound auto fluorescence at 535 nm (green) in HepG2 cells (AID 720675).
Test [8] can be described thus: qHTS assay to test for compound auto fluorescence at 460 nm (blue) in HEK293 cells (AID 720678). Further: potency means the concentration at half of the fitted maximal effect. In a few lines:
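Measured: blue fluorescence (Ex 405/Em 460 nm) of compound-treated HEK293 cells, incubated overnight at 37C with 5% CO2 and scaled to triamterene equivalents.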

A short description of test [9]: qHTS assay to test for compound auto fluorescence at 590 nm (red) in HEK293 cells (AID 720679). In a few lines:
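Using HEK293 cells at 2,000 per well, the screen added 23 nL of each compound after cell attachment and incubated overnight (37C, 5% CO2). The plate reader then captured red-label fluorescence, Ex/Em 540/590nm.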

Test [10] can be described thus: qHTS assay to test for compound auto fluorescence at 535 nm (green) in HEK293 cells (AID 720680).
Test [11] is described as follows: qHTS assay to test for compound auto fluorescence at 535 nm (green) in HEK293 cell free culture (AID 720682). An outline of the steps: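 Each library compound, or DMSO control, is added by pintool to medium alone, comprising DMEM and 10% FBS. Emission at 535 nm following 485 nm excitation is quantified against fluorescein.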
Test [12] is described as follows: qHTS assay to test for compound auto fluorescence at 590 nm (red) in HEK293 cell free culture (AID 720683). In a few lines:
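Cell-free wells of DMEM with 10% FBS received compound, and intrinsic fluorescence was read at excitation/emission 540/590 nm. Values expressed as equivalence to Rose Bengal sodium.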

A short description of test [13]: qHTS assay to test for compound auto fluorescence at 460 nm (blue) in HepG2 cell free culture (AID 720685). Further: potency means the concentration at half of the fitted maximal effect. An outline of the steps: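 Cell-free plates of MEM plus 10% FBS received 23 nL compound or DMSO vehicle; blue-channel (405/460 nm) intensity scored against triamterene as reference fluorophore.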
A short description of test [14]: qHTS assay to test for compound auto fluorescence at 535 nm (green) in HepG2 cell free culture (AID 720686).
Test [15] is described as follows: qHTS assay to test for compound auto fluorescence at 460 nm (blue) in HEK293 cell free culture (AID 720681). In a few lines: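 Compounds were added to cell-free DMEM with 10% FBS and fluorescence read directly. The blue channel used 405 nm excitation and 460 nm emission, with triamterene as the reference fluorophore.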
Test [16] is described as follows: qHTS assay to test for compound auto fluorescence at 590 nm (red) in HepG2 cell free culture (AID 720684). An outline of the steps:
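Rose Bengal sodium served as the reference for red signal. Test compounds were dispensed into serum-containing MEM (10% FBS) without cells, and plates were read at 540/590 nm.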

Test [17] can be described thus: qHTS assay to test for compound auto fluorescence at 460 nm (blue) in HepG2 cells (AID 720687). In a few lines:
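HepG2 cells in MEM with 10% FBS, attached overnight at 37 C, were exposed to compound or DMSO for 1 hr at 37 C, 5% CO2. Blue fluorescence was read at 405/460 nm, with triamterene as reference fluorophore.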

The target in test [18] is Glucocorticoid receptor (Homo sapiens) (UniProt P04150). As to the kind of experiment: qHTS assay to identify small molecule antagonists of the glucocorticoid receptor (GR) signaling pathway (AID 720692; active means well fitted inhibition curve with a large enough effect in the signal ratio in the repeat runs, not every such curve was filed as active; the % refers to the signal ratio). An outline of the steps: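 In a 1536-well cell format, compounds were added 4 h after seeding GR-bla HeLa cells, together with dexamethasone at 5 nM final; reporter activity was measured by FRET-substrate fluorescence following 18 h at 37 C.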

Test [19] in a line: qHTS assay for small molecule disruptors of the mitochondrial membrane potential (AID 720635). Further: potency means the concentration at half of the fitted maximal effect. In a few lines:
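HepG2 cells exposed to compound 1 hr at 37C, then Mito-MPS dye 30 min. Ratio read of aggregate (540/590 nm) versus monomer (490/535 nm) fluorescence.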

The target of test [20] is Glucocorticoid receptor (Homo sapiens) (UniProt P04150). As to the kind of experiment: qHTS assay to identify small molecule agonists of the glucocorticoid receptor (GR) signaling pathway (AID 720691; active means well fitted activation curve with a large enough effect in the signal ratio in the repeat runs, not every such curve was filed as active; the % refers to the signal ratio). In a few lines: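 Compounds in DMSO, alongside positive controls, were added to GR-bla HeLa reporter cells and incubated 18 h at 37 C; GRE-driven beta-lactamase was detected by fluorescence after 2 h with FRET substrate at room temperature.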
Tags describe the fitted curve by direction and shape or compound fluorescence and quenching.

Sequence of Glucocorticoid receptor (Homo sapiens) (P04150 whole entry, looked up): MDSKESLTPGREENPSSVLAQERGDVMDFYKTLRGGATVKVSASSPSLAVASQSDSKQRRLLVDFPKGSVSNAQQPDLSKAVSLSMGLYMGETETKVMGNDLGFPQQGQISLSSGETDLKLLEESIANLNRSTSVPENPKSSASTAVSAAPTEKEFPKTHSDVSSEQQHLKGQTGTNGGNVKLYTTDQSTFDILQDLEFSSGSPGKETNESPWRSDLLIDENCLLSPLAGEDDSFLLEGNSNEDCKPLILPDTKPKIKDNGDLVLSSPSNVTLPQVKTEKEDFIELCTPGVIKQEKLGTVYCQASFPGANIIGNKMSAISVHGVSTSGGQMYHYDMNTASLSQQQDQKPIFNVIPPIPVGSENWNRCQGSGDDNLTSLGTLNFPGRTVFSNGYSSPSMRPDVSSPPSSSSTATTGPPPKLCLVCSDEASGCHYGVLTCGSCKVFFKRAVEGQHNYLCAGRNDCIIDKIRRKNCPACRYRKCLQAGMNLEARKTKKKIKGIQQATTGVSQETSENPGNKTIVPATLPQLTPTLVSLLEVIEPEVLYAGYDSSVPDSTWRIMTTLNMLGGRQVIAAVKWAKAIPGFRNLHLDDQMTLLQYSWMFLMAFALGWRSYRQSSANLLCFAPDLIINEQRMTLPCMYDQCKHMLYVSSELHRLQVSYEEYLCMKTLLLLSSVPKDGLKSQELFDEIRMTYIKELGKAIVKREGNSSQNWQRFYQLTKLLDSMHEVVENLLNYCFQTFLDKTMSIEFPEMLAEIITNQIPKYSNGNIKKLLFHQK

`c1ccc2cc3c(cc2c1)-c1cccc2cccc-3c12`: the Potency is 1.7 µM (active) in [1], 3.55 µM [fluorescent] (active) in test [8] and 1.41 µM [fluorescent] (active) in test [13]. Also, the Potency result in test [2], in [3], in test [4] and in test [5] was “inactive” each time. Further, the outcome in test [6], in test [7], in test [9], in test [10], in test [11] and in test [12] was inactive. Moreover, the compound was called inactive in test [14].
Take `ClC(Cl)=C(Cl)Cl`: the Potency entry in [1], in test [2], in [3], in test [4], in test [5] and in test [8] was “inactive” throughout. Also, the Potency result in test [15], in test [13] and in [17] was “inactive” in each case. Further, the compound was called inactive in test [6], in test [7], in test [9], in test [10], in [11] and in test [12]. Further, the compound was called inactive in test [16] and in test [14].
Consider `CCCN(CCC)CCc1c[nH]c2ccccc12`, for which the Potency entry in [1], in test [2], in [3], in test [4], in test [5] and in test [8] was “inactive” in each case. Further, the Potency entry in [15], in [17] and in [18] was “inactive” in each case. Moreover, the compound was called inactive in test [6], in [7], in test [9], in [10], in test [11] and in test [12]. Moreover, the outcome in test [16] and in test [14] was inactive.
Regarding `CC(=O)/C=C/c1ccc2c(c1)OCO2`, the Potency in test [1] was 30.8 µM (active). For the same compound, the Potency entry in test [2], in [3], in [4], in [5], in [19] and in test [8] was “inactive” each time. The Potency result in test [15] and in test [17] was “inactive” throughout. In addition, the compound was classed as inactive in test [6], in test [7], in [9], in test [10], in [11] and in [12]. Further, the compound was called inactive in test [16] and in [14].
For `C1CCC2CCCCC2C1` (configuration not stated), the Potency result in test [1], in test [2], in [3], in [4], in test [5] and in test [8] was “inactive” throughout. The Potency result in test [15], in test [13], in test [17] and in test [20] was “inactive” in each case. The call in test [6], in test [7], in [10], in test [11], in [12] and in test [16] was inactive. Besides, the result in [14] was inactive.
`Nc1ccccc1C(=O)Oc1ccc2ccccc2c1`: the Potency entry in [1], in [3], in test [4], in [8], in test [15] and in test [13] was “inactive” each time. The Potency entry in test [17] was “inactive”. Further, the Potency is 5.45 µM (active) in test [2] and 61.1 µM (active) in test [19]. Moreover, the result in [6], in test [7], in test [9], in test [10], in test [11] and in test [12] was inactive. The call in test [16] and in test [14] was inactive.
Regarding `CN(C)CCc1c[nH]c2ccc(O)cc12`, the Potency result in test [1], in test [2], in [3], in test [4], in test [5] and in test [19] was “inactive” each time. The Potency entry in [8], in test [15], in test [13], in [17] and in test [20] was “inactive” each time. For the same compound, the result in test [6], in test [7], in [9], in test [10], in test [11] and in test [12] was inactive. Besides, the result in test [14] was inactive.
